We go through 17 molecules from PubChem BioAssay (NCI).

Compounds without any hit were thinned out: in the full panel of roughly 83,000, 20% have a hit.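 Method: cells in 96-well plates; compound added at one concentration; 48 h incubation; percent growth measured; values under 10 scored active.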 A number with no mark means an inactive call. The source made the active and inactive calls.

The assay deals with DU-145 prostate. In words: NCI-60 one-dose screen, 48 h (100 = growth as untreated, 0 = no growth, -100 = all killed). The settings on record: 10 µM.
As to `O=C(Nc1ccc(OCC(=O)c2ccc(Cl)cc2)cc1)Nc1ccc(Cl)c(C(F)(F)F)c1`, the growth is 66.2%.

Consider `Cc1ccc2sc3c(c2c1)Oc1nc[nH]c(=O)c1C3c1cccc(F)c1` (configuration not stated), for which the growth is 105%.

Take `Cc1cc(N=C2NC(=O)/C(=C/c3cc(C(C)(C)C)c(O)c(C(C)(C)C)c3)S2)n[nH]1`: the growth is 27.2%.

With `COc1ccc(C2c3sc4ccc(C)cc4c3Oc3nc[nH]c(=O)c32)cc1` (configuration not stated), the growth is 105%.

Consider `COc1cccc(C(=O)CSc2nc(-c3ccc(OCc4ccccc4)c(OC)c3)c(C#N)c(=O)[nH]2)c1`, for which the growth was 107%.

As for `Cc1ccc(COc2ccc(NC(=O)Nc3ccc(Cl)c(C(F)(F)F)c3)cc2)cc1`, the growth was 81.5%.

For `O=C(O)CCN1C(=O)/C(=C/C=C/c2ccc([N+](=O)[O-])o2)SC1=S`, the growth is 26.3%.

Turning to `CC(C)(C)c1cc(/C=C2\S/C(=N/c3ncn[nH]3)NC2=O)cc(C(C)(C)C)c1O`, the growth was 32.3%.

On to `Cn1cc(/C=C(/SS/C(=C/c2cn(C)c3cccc(C(=O)O)c23)C(=O)O)C(=O)O)c2c(C(=O)O)cccc21`, for which the growth is 104%.

As to `COc1ccc(C(=O)COc2ccc(NC(=O)Nc3ccccc3)cc2)cc1`, the growth was 105%.

Turning to `CCn1c(SCC(=O)Nc2ccc(-c3nc4ccccc4[nH]3)cc2)nc2ccccc2c1=O`, the growth was -50.3% (active).

On to `O=C(Nc1ccc(OCc2ccc(F)cc2)cc1)Nc1ccc(Cl)c(C(F)(F)F)c1`, for which the growth was 31.6%.

Take `O=C(CC(=O)Nc1ccc(Oc2ncnc3scc(Nc4n[nH]c(=S)s4)c23)cc1)Nc1ccc(Br)cc1`: the growth was 107%.

Regarding `COc1ccc(C(=O)COc2ccc(NC(=O)Nc3ccc(Cl)c(C(F)(F)F)c3)cc2)cc1`, the growth is 47.3%.

Consider `O=C(Nc1ccc(Oc2ncnc3scc(Nc4n[nH]c(=S)s4)c23)cc1)C1(C(=O)Nc2cccc(C(F)(F)F)c2)CC1`, for which the growth was 106%.

Consider `O=C1NC(=S)S/C1=C\c1cn(-c2ccccc2)nc1-c1ccc([N+](=O)[O-])cc1`, for which the growth was 36.9%.

As for `O=C(CSc1nc2ccccc2c(=O)n1-c1ccc(Cl)cc1)Nc1ccc(-c2nc3ccc([N+](=O)[O-])cc3[nH]2)cc1`, the growth was 44.2%.
